E coli Lon inh – inhibitors of E. coli Lon protease, primary screen, biochemical, fluorescence polarization | hit rate 0.42% among 360,000 | P0A9M0 | purified E. coli Lon protease | inhibition, % at 7.94 µM; in the data active means inhibition above about 13%, passing the limit was not always enough
Bcl-xL primary – inhibitors of human Bcl-xL, primary screen, biochemical, fluorescence polarization, HTS; AID 2129, 2009; hit rate 0.7% among 320,000; inhibition, % at 10.9 µM; GST-Bcl-xL / FITC-Bim BH3 peptide fluorescence polarization;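 active means inhibition above the mean of all tested compounds plus 3 SD, cutoff set per campaign, cut at about 30% in these data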;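 further: inhibitors lower millipolarization by displacing the labeled peptide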
Keap1 Nrf2 FP – Keap1-Nrf2 protein-protein interaction inhibitors, primary screen, biochemical, fluorescence polarization, single point; inhibition, % at 9.4 µM; hit rate 0.15% among 340,000; Keap1 Kelch-Nrf2 peptide fluorescence polarization, 1536-well; AID 504523, 2011; Kelch-like ECH-associated protein 1 (Homo sapiens), Q14145; in the data active means inhibition above about 12%;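 further: human Keap1 Kelch domain with fluorescein labeled Nrf2 9mer peptide probe; higher means more block of Keap1 binding to Nrf2 peptide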
Target sequence (Q14145 whole entry, looked up, the tested form may be a part): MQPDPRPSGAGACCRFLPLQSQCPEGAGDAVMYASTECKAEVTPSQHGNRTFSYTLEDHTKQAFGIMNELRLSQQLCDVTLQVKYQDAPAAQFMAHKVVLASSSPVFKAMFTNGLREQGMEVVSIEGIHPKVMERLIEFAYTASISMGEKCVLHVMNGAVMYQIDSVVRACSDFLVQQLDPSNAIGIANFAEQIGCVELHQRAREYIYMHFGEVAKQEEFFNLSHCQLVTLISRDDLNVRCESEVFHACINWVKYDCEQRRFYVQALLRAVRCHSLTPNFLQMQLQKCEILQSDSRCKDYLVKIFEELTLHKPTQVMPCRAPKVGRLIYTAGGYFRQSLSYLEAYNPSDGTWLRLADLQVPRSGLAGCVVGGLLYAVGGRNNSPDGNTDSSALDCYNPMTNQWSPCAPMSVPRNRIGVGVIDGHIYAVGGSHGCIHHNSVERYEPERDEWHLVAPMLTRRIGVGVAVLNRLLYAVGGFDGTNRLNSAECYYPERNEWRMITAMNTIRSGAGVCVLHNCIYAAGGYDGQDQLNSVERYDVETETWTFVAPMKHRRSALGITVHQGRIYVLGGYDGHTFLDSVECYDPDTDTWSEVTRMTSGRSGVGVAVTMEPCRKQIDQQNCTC
LANA DNA inh – inhibitors of KSHV C-LANA binding to DNA, primary screen, biochemical, fluorescence polarization, FAM-LBS DNA, MBP-C-LANA, single point; Kaposi's sarcoma herpesvirus LANA C-terminal domain (residues 932-1162) DNA binding; inhibition, % at 9 µM; hit rate 0.078% among 340,000;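 active means highest replicate inhibition at or above 60% at 9 µM, even if other replicates fall short; inactive means all replicates below 60% inhibition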
MCL1-BIM inh – inhibitors of MCL1 binding to BIM-BH3, primary screen, biochemical, fluorescence polarization. AID 2057, 2009. GST-MCL1 / FITC-Bim-BH3 fluorescence polarization. inhibition, % at 10.9 µM. hit rate 0.68% among 320,000;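 active means inhibition above the mean inhibition of all tested compounds plus 3 SD, set per campaign, cut at about 40% in these data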;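 further: higher means more loss of mP so more displacement of Bim peptide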
GLD-1 RNA inh – GLD-1/TGE RNA complex disruptors, primary screen, biochemical, fluorescence polarization; Female germline-specific tumor suppressor gld-1 (Caenorhabditis elegans), Q17339; purified GLD-1 + fluorescein TGE RNA; inhibition, % at 5.96 µM; hit rate 0.44% among 320,000;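 active means percent inhibition above a per-plate cutoff, the plate mean of test compounds plus 3 SD, cut at about 30% in these data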
eLon confirm – E. coli Lon protease inhibitor retest, confirmation, biochemical, fluorescence polarization. purified E. coli Lon. shares compounds with E coli Lon inh. hit rate 31% among 1,400. inhibition, % at 7.94 µM. AID 602230, 2012; in the data active means inhibition above about 16%
A number is an active result; 0 = inactive; - = not tested or not shown; + = active, no number. An excerpt weighted towards active compounds, which were near 1.3% of everything screened.

SMILES	E coli Lon inh	Bcl-xL primary	Keap1 Nrf2 FP	LANA DNA inh	MCL1-BIM inh	GLD-1 RNA inh	eLon confirm
COc1ccccc1NC(=O)c1ccc(N)cc1	0	0	0	0	0	0	-
CCOC(=O)C1=C(COC(=O)Cc2c(F)cccc2Cl)NC(=O)NC1C (stereo unspecified)	24	0	0	0	0	0	0
Cc1cccc(Nc2nc(N)nc(CN3CCN(Cc4ccc5c(c4)OCO5)CC3)n2)c1	19	0	0	0	0	0	0
CSc1nnc(SCC(=O)N(C)c2c(N)n(Cc3ccccc3)c(=O)[nH]c2=O)s1	0	0	0	0	0	0	-
O=Cc1cc(N=Nc2cccc(C(=O)O)c2)ccc1O	15	0	0	0	0	0	24
CCOC(=O)C1=C(CSc2nc(CC)c(C)cc2C#N)OC(N)=C(C#N)C1c1ccc(OC)cc1 (stereo unspecified)	0	0	0	0	0	0	-
C/C(=C\c1ccccc1)C(=O)Nc1ccc(S(=O)(=O)Nc2ncccn2)cc1	22	0	0	0	0	0	0
CC(C)NC(=O)NC(=O)COC(=O)c1cc[n+]([O-])cc1	0	0	0	0	0	0	-
Cc1cc2oc(=O)cc(CN3CCN(Cc4ccccc4)CC3)c2cc1Cl	21	0	0	0	0	0	0
Nc1ccccc1C(=O)NN=Cc1cccnc1	21	-	-	-	-	-	0
COc1ccccc1OCCNC(=O)C1CC(=O)N(c2cccc(SC)c2)C1 (stereo unspecified)	0	0	0	0	0	0	-
Cc1c(CNC(=O)C2CCC(=O)N(CCc3ccccc3)C2)cnn1C (stereo unspecified)	0	0	0	0	0	0	-
Cc1nn(C)c2c(=O)c(=O)c2n(C)[nH]1	0	0	0	0	0	0	-
Cc1nn(-c2ccccc2)c2[nH]c(=O)c(CNc3ccc4c(c3)OCCO4)cc12	21	0	0	0	0	0	44
CC(=O)N1CCc2cc(C(=O)CN3CCN(c4ccccn4)CC3)ccc21	0	0	0	0	0	0	-
Cc1cc(C)c(NC(=O)C(C)N2CCCCCC2)c(C)c1 (stereo unspecified)	71	0	0	0	0	0	0
CN(C)CCn1c(=O)n(Cc2ccccc2)c(=O)c2c3c(sc21)CCCCC3	0	0	0	0	0	0	-
O=C(COc1ccccc1)NCC(c1ccco1)N1CCN(c2ccccc2)CC1 (stereo unspecified)	0	0	0	0	0	0	-
CCOC(=O)N1CCN(C(=O)CSc2ccc3nnc(-c4ccncc4)n3n2)CC1	24	0	0	0	0	0	0
O=C(CNC(=O)c1ccccc1Br)N/N=C/c1ccccc1O	0	0	0	0	0	0	-
Cc1ccc(N(CC(=O)NC2CCCC2)C(=O)CNC(=O)c2cccs2)cc1C	19	0	0	0	0	0	0
CCC(c1nnc(SC(C)C(=O)NC2CC2)n1-c1ccc(OC)cc1)N(C)C (stereo unspecified)	19	0	0	0	0	0	0
COc1ccccc1Oc1ccc(NC(=O)c2ccc(Cl)cc2)cc1	0	0	0	0	0	0	-
O=C1C=C(Nc2ccccc2C(=O)O)c2ccccc2C1=O	0	0	0	0	0	0	-
O=C1CCC(=O)c2ccc3c4c(ccc1c24)CC3	0	-	0	0	-	-	-
SMILES	E coli Lon inh	Bcl-xL primary	Keap1 Nrf2 FP	LANA DNA inh	MCL1-BIM inh	GLD-1 RNA inh	eLon confirm
C(=Cc1cnc2ccccc2n1)c1ccc2c(c1)OCO2	96	-	-	-	-	-	0
CCCCn1c(SCC(=O)Nc2cc(C)on2)nnc1-c1ccco1	14	0	0	0	0	0	0
Cn1c(=O)c2c(-c3ccccc3)n(-c3cccc(O)c3)cc2n(C)c1=O	18	-	-	-	-	-	0
COc1ccc(C(Cl)=C(C=O)c2ccc(OC)c(OC)c2)cc1OC	0	-	-	-	-	-	-
O=P(NCc1ccccc1)(OCc1ccccc1)OCc1ccccc1	0	-	0	0	-	-	-
O=S(=O)(c1cccs1)N1CN(Cc2ccc(Cl)cc2)c2nc3ccccc3nc21	0	0	0	0	0	0	-
N#Cc1c(SCC(=O)Nc2ccc(C(F)(F)F)cc2)sc2c(O)cc(=O)[nH]c12	0	0	0	0	0	0	-
CCCCOC(=O)Nc1ccc(S(=O)(=O)Nc2ncccn2)cc1	21	0	0	0	0	0	30
CCOC(=O)C1=C[C@@H](C(C)(C)C)N(S(=O)(=O)c2ccc(C)cc2)[C@H]1c1ccc(F)cc1	0	-	-	-	-	-	-
CC(=O)[C@@]1(O)Cc2c(O)c3c(c(O)c2[C@H](O[C@H]2C[C@H](N)[C@H](O)[C@H](C)O2)C1)C(=O)c1ccccc1C3=O	+	-	-	-	-	-	+
CCOC(=O)N1CC=C2C(C#N)=C(N)C(C#N)(C#N)[C@H](c3cccs3)C2C1 (stereo partly specified)	0	0	0	0	0	0	-
O=C(COC(=O)C1CCN(S(=O)(=O)c2cccs2)CC1)c1ccc2c(c1)OCCO2	15	0	0	0	0	0	0
COc1ccc(C2C(C#N)=C(N)OC3=C2C(=O)CC(C)(C)C3)c([N+](=O)[O-])c1OC (stereo unspecified)	0	0	0	0	0	0	-
Cc1ccc(C2=NN(C(=O)CCCC(=O)O)C(c3ccco3)C2)cc1 (stereo unspecified)	19	0	0	0	0	0	0
Cc1ccccc1-n1c(=O)c(C#N)cc2c(=O)n3ccccc3nc21	0	0	0	0	0	0	-
COC(=O)[C@H](CC(C)C)NC(=O)Cn1cnc2c(SC)nc(N)nc21	12	-	0	0	-	0	0
O=C(Nc1nc2ccccc2s1)C1CCN(S(=O)(=O)c2cc([N+](=O)[O-])ccc2Cl)CC1	0	0	0	0	0	0	-
Cc1cc2cc(CNC(=O)c3ccc(S(=O)(=O)N(C)C)cc3)ccc2n1C	26	0	0	0	0	0	0
Oc1ccccc1C=Nc1cccc2ccccc12	0	0	0	0	0	0	-
O=C(COc1cccc(C(F)(F)F)c1)NCC(c1ccco1)N1CCCCC1 (stereo unspecified)	0	0	0	0	0	0	-
CC(C(=O)N(C)C1CCS(=O)(=O)C1)N1C(=O)/C(=C/c2ccc(F)cc2)SC1=S (stereo unspecified)	0	0	0	0	0	0	-
Cc1ccc(CNC(=O)c2ccc(Br)o2)cc1	0	0	0	0	0	0	-
O=C(COC(=O)c1cc[n+]([O-])cc1)Nc1cccc(Cl)c1Cl	16	0	0	0	0	0	0
